# Rows were chosen to be rich in hits. Some 1.8% of all compounds tested hit in one or more screens of this group.
# Exocytosis inh: LAMP-1 surface exposure blockers, TALL-104 cells – cell-based, flow cytometry, MLPCN library, primary screen; TALL-104 LAMP-1 surface exposure; cells stimulated with thapsigargin and PMA; 360,000 tested, 0.66% active; AID 651702, 2012; inhibition, % at 10 µM;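 active = inhibition above about 55%, limit read from the data; inconclusive = no clear call, values can overlap the other calls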
# ABCB6 inh MLPCN: ABCB6 transporter inhibitors, primary screen, K562-ABCB6 cells, flow cytometry, MLPCN library; fluorescence ratio to DMSO, % at 10 µM; ATP-binding cassette sub-family B member 6 (Homo sapiens), Q9NP58; 360,000 tested, 0.19% active; K562-ABCB6 porphyrin accumulation, 1 h; hits give low values;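 active = fluorescence ratio to DMSO below 75%, the collection mean minus 3 SD; inconclusive = too few cells collected in the well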;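 also: signal is porphyrin accumulated inside mitochondria; lower ratio means ABCB6 inhibition with less porphyrin fluorescence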
# Target sequence (Q9NP58 whole entry, looked up): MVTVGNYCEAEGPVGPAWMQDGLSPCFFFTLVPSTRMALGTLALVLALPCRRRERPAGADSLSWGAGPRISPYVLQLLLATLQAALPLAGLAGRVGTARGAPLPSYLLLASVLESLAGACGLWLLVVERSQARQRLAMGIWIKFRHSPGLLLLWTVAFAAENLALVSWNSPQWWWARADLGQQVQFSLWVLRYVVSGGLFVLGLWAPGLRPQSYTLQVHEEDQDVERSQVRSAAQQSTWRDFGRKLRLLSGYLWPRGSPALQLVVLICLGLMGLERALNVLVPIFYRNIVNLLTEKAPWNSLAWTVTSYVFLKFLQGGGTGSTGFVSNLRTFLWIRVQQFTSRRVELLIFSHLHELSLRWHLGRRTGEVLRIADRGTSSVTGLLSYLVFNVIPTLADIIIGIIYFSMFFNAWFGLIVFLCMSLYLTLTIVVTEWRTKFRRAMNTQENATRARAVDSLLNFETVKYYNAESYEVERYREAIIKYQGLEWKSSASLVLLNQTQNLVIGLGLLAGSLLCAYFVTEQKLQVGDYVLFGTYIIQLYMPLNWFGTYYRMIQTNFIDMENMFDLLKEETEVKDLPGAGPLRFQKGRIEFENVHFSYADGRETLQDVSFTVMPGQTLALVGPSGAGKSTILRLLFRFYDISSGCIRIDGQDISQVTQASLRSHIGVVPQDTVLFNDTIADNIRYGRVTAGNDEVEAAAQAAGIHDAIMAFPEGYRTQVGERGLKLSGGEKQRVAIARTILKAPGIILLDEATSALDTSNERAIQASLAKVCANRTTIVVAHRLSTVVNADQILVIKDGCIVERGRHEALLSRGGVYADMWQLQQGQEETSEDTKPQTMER
# Myeloid diff 2: induction of myeloid progenitor differentiation, primary screen, cell-based, flow cytometry, MLPCN library | ER-HoxA9 myeloid progenitors, lysozyme-GFP differentiation | calls only at 10 µM | 360,000 tested, 1% active | AID 624256, 2012;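 active = normalized GFP-positive differentiation at or above the plate's own cutoff, the solvent-only control mean plus 3 SD; inconclusive = no clear call, values can overlap the other calls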;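 also: cells exposed to compound for four days before flow analysis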
# Myeloid diff CP1: inducers of myeloid progenitor differentiation, confirmation, cell-based, GFP/Mac1 flow cytometry, cherry pick 01; AID 651706, 2012; calls only; shares compounds with Myeloid diff 2; ER-HoxA9 myeloid progenitors, GFP/Mac1 double-positive flow; 2,300 tested, 2% active;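 active = share of green or green-and-red cells above 9 and 9% in run 1 or 4 and 3% in run 2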
# GFP autofluor: counter-screen for myeloid differentiation promoters: compound fluorescence; shares compounds with Myeloid diff 2; ER-HoxA9 myeloid progenitors, no estrogen, GFP autofluorescence flow cytometry; vehicle wells 0%, positive control 100%; fluorescence response, % (no concentration beside the values); 2,300 tested, 7.4% active; AID 651707;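 active = over 5% cells positive for green fluorescent reporter, or over 2% positive for both it and APC stain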
# Hits are given with their value; - = inactive; ? = inconclusive; . = not tested or not shown; + = active, no number.
SMILES,Exocytosis inh,ABCB6 inh MLPCN,Myeloid diff 2,Myeloid diff CP1,GFP autofluor
O=C(Nc1ncc(S(=O)(=O)c2ccc([N+](=O)[O-])cc2)s1)c1ccccc1F,-,-,+,-,-
CC(Cc1ccccc1)=NNS(=O)(=O)c1ccc([N+](=O)[O-])cc1,-,-,-,.,.
O=C(c1ccc2c(=O)n3c(nc2c1)CCCCC3)N1CCN(c2ccc(Cl)cc2)CC1,-,-,-,-,-
Cc1ccc(S(=O)(=O)c2c(N)n(Cc3ccco3)c3nc4ccccc4nc23)cc1,-,-,-,.,.
CC(C)N1CC2(CC(c3ccc(Cl)cc3Cl)=NO2)CN1C(=O)c1ccc(C(C)(C)C)cc1 (stereo unspecified),-,-,-,.,.
CCc1nc(SCC(=O)c2ccccc2)c2c(=O)n(C)c(=O)n(C)c2n1,-,-,-,.,.
CCOC(=O)C1(C(=O)OCC)C(C)CC(=O)N1c1ccccc1OC (stereo unspecified),-,-,-,.,.
COC(=O)c1cnc(Nc2nc(CN)cs2)nc1C(F)(F)F,-,-,-,.,.
COc1cc2oc(=O)cc(-c3ccc(-c4ccc(CO)cc4)cc3)c2c(OC)c1OC,-,-,-,.,.
N#Cc1c(N2CCN(C(=O)c3ccco3)CC2)nc(-c2ccccc2)c2c1CCCC2,-,-,-,-,-
CN(C)S(=O)(=O)Oc1ccsc1C(=O)Nc1ccccc1Cl,-,-,-,.,.
CSc1cccc(NC(=O)CN2C(=O)c3ccccc3S2(=O)=O)c1,-,-,-,-,-
CC1CCCN(CCCNC(=O)c2ccc3c(c2)N(Cc2ccc(F)cc2)C(=O)c2ccccc2S3=O)C1 (stereo unspecified),-,-,-,.,.
CCC1(c2ccccc2)NC(=O)N(CC(=O)Nc2ccc(Cl)c(S(=O)(=O)N3CCCCC3)c2)C1=O (stereo unspecified),-,-,-,.,.
COc1cc([N+](=O)[O-])ccc1NC(=O)NCC1CCN(Cc2ccc(Cl)cc2)CC1,-,-,-,.,.
O=C1C=CC(=Nc2ccc(F)cc2)O1,-,-,-,.,.
CCOC(=O)CC1(C)NC(C(=O)O)C(C)(C)S1 (stereo unspecified),-,-,-,.,.
COc1ccc(S(=O)(=O)N2CCOC2CNC(=O)C(=O)NCc2ccccn2)cc1OC (stereo unspecified),-,-,+,-,-
COc1cc(S(=O)(=O)NCC2CCCO2)ccc1Br (stereo unspecified),-,-,-,-,-
CCOc1ccccc1C(=O)N1CCN(c2cccc(Cl)c2)CC1,-,-,-,-,-
Cc1ccccc1S(=O)(=O)N(C)C[C@H]1OCc2cnnn2CCCC(=O)N([C@@H](C)CO)C[C@H]1C,-,-,-,.,.
COc1cccc(CN2CC(C(=O)NCc3cccc(N4CCCC4)c3)CCC2=O)c1 (stereo unspecified),-,-,-,.,.
Cc1cccc(NC(=S)N(CCCN2CCOCC2)Cc2cn(C)c3ccccc23)c1,-,-,-,.,.
CC(C)(C)Nc1c(C2CCNCC2)nc2c(OCc3ccccc3)cccn12,-,-,-,.,.
Cc1nn2c(N)c(-c3ccccc3)cnc2c1-c1ccccc1,-,-,-,.,.
SMILES,Exocytosis inh,ABCB6 inh MLPCN,Myeloid diff 2,Myeloid diff CP1,GFP autofluor
C/C(=N\NC(=O)Cn1ccc(C(F)(F)F)n1)c1ccco1,-,-,-,.,.
COc1ccc2c(c1)O/C(=C\c1ccco1)C2=O,-,-,-,.,.
CCCCNC(=O)C1(C)CCCCN1C(=O)c1ccc2sccc2c1 (stereo unspecified),-,-,-,.,.
CCOC(=O)Cc1csc(NS(C)(=O)=O)n1,-,-,-,-,-
COc1cc(NC(=O)[C@@H]2O[C@H](CO)[C@@H](O)[C@H]2O)cc(OC)c1OC,-,-,-,.,.
COc1ccc(C(=O)CC(C(=O)O)c2ccc(OC)c(OC)c2)cc1OC (stereo unspecified),-,-,-,.,.
COc1ccc(-n2c(SC(C)C(=O)Nc3ncc(Cl)cc3Cl)nc3ccccc32)cc1 (stereo unspecified),-,-,+,-,-
CCCOc1ccc(C(=O)NC(=S)N2CCN(c3cc4c(cc3F)c(=O)c(C(=O)O)cn4CC)CC2)cc1,-,-,+,-,-
Cc1nn(C)c(Cl)c1/C=N/OC(=O)c1ccccc1,-,-,-,.,.
CCOC(=O)C1=CN(CC)S(=O)(=O)NC1c1ccc(C(F)(F)F)cc1 (stereo unspecified),-,-,-,.,.
Cc1cc(C)c(C)c(S(=O)(=O)N2CCC(C(=O)Nc3ccc(S(=O)(=O)N4CCOCC4)cc3)CC2)c1C,-,-,-,-,-
CC(C)(C)NC(=O)CSc1ncnc2c1cnn2-c1ccccc1,-,-,-,.,.
CNC(=O)c1c(NC(=O)c2ccc(S(=O)(=O)N3CCCc4ccccc43)cc2)sc2c1CCN(C)C2,-,-,+,+,-
O=C(CNC(=O)c1cccs1)OCc1c(F)cccc1Cl,-,-,-,.,.
COc1ccccc1CNC(=O)COc1cc2c(c3oc(=O)cc(C)c13)CCC(C)(C)O2,-,-,-,.,.
CN(Cc1cccc(Cl)c1Cl)C(=O)c1cc(S(=O)(=O)N2CCOCC2)ccc1F,-,-,-,.,.
N#CCCN1CCN(S(=O)(=O)c2ccc(S(=O)(=O)N3CCCCCC3)cc2)CC1,-,-,-,.,.
O=C(c1ccc(Cn2cc([N+](=O)[O-])cn2)o1)N1CCCCCC1,-,-,-,.,.
CC1(C(=O)NCC2CCCCC2)CCN1C(=O)Cc1ccc(-c2ccccc2)cc1 (stereo unspecified),-,-,-,.,.
C[C@@H]1CN([C@@H](C)CO)C(=O)c2cccc(NS(C)(=O)=O)c2O[C@H]1CN(C)Cc1ccc(Oc2ccccc2)cc1,-,-,-,-,-
Cc1ccc2nc(SCC(=O)Nc3cccc(S(=O)(=O)NC4=NCCCCC4)c3)[nH]c2c1,-,-,-,-,96.1
CCC(=O)N1CCC1(C)C(=O)Nc1ncc(C)s1 (stereo unspecified),-,-,-,.,.
O=C(Cc1cccs1)Nc1ccc(-c2nnc(-c3ccccc3)o2)cc1,-,-,-,.,.
CCOC(=O)C1=C(C)NC(C)=C(C(=O)OCC)C1C(=O)OCC(=O)NCc1ccccc1OC,-,-,-,.,.
COc1cc(/C=C2/SC(=S)N(CCC(=O)N3CCN(C)CC3)C2=O)cc(OC)c1OC,-,-,-,.,.
SMILES,Exocytosis inh,ABCB6 inh MLPCN,Myeloid diff 2,Myeloid diff CP1,GFP autofluor
Cc1ccc(CNC(=O)COc2ccc(S(=O)(=O)N3CCOCC3)cc2)cc1,-,-,-,.,.
CC[C@]12c3[nH]c4ccccc4c3CCN1C(=O)C(CC(=O)NCCc1ccccn1)C[C@@H]2C(=O)N1CCN(C(=O)C2CC2)CC1 (stereo partly specified),-,-,-,.,.
C=CCC1(CC=C)CC(Cc2cnccn2)N(C(=O)OC(C)(C)C)C1 (stereo unspecified),-,-,-,.,.
CC1=C(C(=O)N(C)C)CC(CC(=O)NCCCN(C)C)C(=O)N1Cc1ccc(C(C)(C)C)cc1 (stereo unspecified),-,-,-,.,.
CCCc1nnc(NC(=O)CCC(=O)N2CCN(c3ccccc3)CC2)s1,-,-,-,-,-
CC1CC(C)(C)OC(c2ccc(C(C)C)cc2)O1 (stereo unspecified),-,-,-,.,.
Cc1ccc(CNC(=O)[C@H](C)NC(=O)C2CCN(C(=O)[C@@H]3CCCN3C(=O)OC(C)(C)C)CC2)cc1,-,-,+,-,-
COc1ccc(C(=O)C[n+]2ccc3c(c2)nnn3-c2ccccc2)cc1,-,-,+,-,-

# Screening results as filed in PubChem BioAssay.
